Assay outcomes (PubChem BioAssay)
BJeLR viability – MLPCN primary cell-based screen for lethality selective to Ras in HRASV12 cells | BJeLR (HRASV12) viability, CellTiter-Glo ATP luminescence, 48 h | inhibition, % (test concentration not listed) | 300,000 compounds, 0.17% hits | AID 1554, 2009; in the data active = inhibition above about 50%
PrPC surface inh – inhibitors of human cell surface prion protein PrPC, primary screen, cell-based, TR-FRET; TR-FRET read-out; inhibition, % at 13.8 µM; 370,000 compounds, 0.43% hits; in the data active = inhibition above about 24%; note: 0% = median of the test wells and 100% = reference compound wells
Sa ugtP lethal – growth inhibition of ugtP-null S. aureus, primary screen, RN4220 ugtP deletion, OD600; 16 h; 330,000 compounds, 0.54% hits; AID 1259309, 2017; growth inhibition, % (no concentration beside the values); in the data active = growth inhibition above about 68%;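 note: plate controls were untreated wells for no effect and antibiotic for full effect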
Sa RN4220 lethal – growth inhibition of S. aureus RN4220, primary screen, OD600; 330,000 compounds, 0.33% hits; inhibition, % (no concentration beside the values); 16 h; in the data active = inhibition above about 85%;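 note: plate controls were untreated cells for no effect and reference antibiotic for full effect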
PrPC TRFRET cf – confirmation of inhibitors of cell surface human prion protein, confirmation, cell-based, TR-FRET; shares compounds with PrPC surface inh; cell surface PrPC level; inhibition, % at 13.8 µM; 1,500 compounds, 65% hits; AID 743200, 2013; in the data active = inhibition above about 25%
LD9 tox – cytotoxicity in LD9 cells, cytotoxicity control for cell surface PrPc inhibitor project, cell-based, luminescence, high throughput; inhibition, % at 13.8 µM; luminescence viability; AID 743201, 2013; 1,500 compounds, 29% hits; shares compounds with PrPC surface inh; in the data active = inhibition above about 9.5%
* = called active by the depositor; nt = not tested or not shown. Shown are actives, neighbours in structure and some others; about 0.95% of the full set was active somewhere.

SMILES	BJeLR viability	PrPC surface inh	Sa ugtP lethal	Sa RN4220 lethal	PrPC TRFRET cf	LD9 tox
CCOc1ccc(-c2c(C(=O)NN=Cc3cccs3)nnn2-c2nonc2N)cc1	nt	nt	-4.4	-0.5	nt	nt
CC(=O)O[C@H]1C(=O)[C@@]2(C)[C@H]([C@H](OC(=O)c3ccccc3)[C@]3(O)C[C@H](OC(=O)[C@H](O)C(NC(=O)c4ccccc4)c4ccccc4)C(C)=C1C3(C)C)[C@]1(OC(C)=O)CO[C@@H]1C[C@@H]2O (some centres not stated)	39.5	31.2*	nt	nt	27.4*	7.8
COc1ccc(NC(=O)c2cc(-c3cc(Cl)ccc3C)n[nH]2)cc1OC	nt	25.0*	nt	nt	28.2*	15.2*
Cc1cc(F)ccc1-c1cc(C(=O)Nc2ccc(F)cc2)[nH]n1	nt	8.5	nt	nt	nt	nt
CCN1C(=O)NC(c2ccccc2)C(C(C)=O)C1C (configuration not stated)	nt	nt	-9.6	1.0	nt	nt
COc1ccc(C2=CC(=O)C=CC2=O)cc1	98.6*	nt	nt	nt	nt	nt
Cc1cc(C)c(C)c(C(=O)c2ccccc2C(=O)O)c1C	-1.6	8.2	4.9	7.9	nt	nt
CNC(=O)COC(=O)C(Nc1ccc(S(=O)(=O)N2CCOCC2)cc1[N+](=O)[O-])C(C)C (configuration not stated)	nt	nt	5.4	1.5	nt	nt
Cc1ccc(C=NN2CCCCC2)o1	nt	nt	8.0	5.4	nt	nt
COC(=O)CSc1ncnc2scc(-c3ccccc3)c12	2.1	50.3*	-0.7	-1.7	67.0*	-1.4
O=C(NC1CCCCCC1)c1cc(S(=O)(=O)N2CCOCC2)ccc1N1CCCCC1	-2.7	28.0*	-15.8	-6.0	17.9	-2.8
COc1ccc(NC(=O)c2cc(-c3cc(Cl)ccc3OC)n[nH]2)cc1OC	nt	18.7	nt	nt	nt	nt
Cc1[nH]nc(C(F)(F)F)c1N=NN1CCOCC1	nt	31.1*	nt	nt	40.3*	64.7*
CCOC(=O)C(C)Sc1nc(-c2ccccc2)nc2ccccc12 (configuration not stated)	-5.4	83.5*	56.7	-1.9	108.6*	2.6
CCOc1ccccc1C=NOCC(=O)NCc1ccc(F)cc1	nt	nt	2.7	2.7	nt	nt
Cc1c(Br)c(=O)oc2cc(OCC(=O)N3C[C@H]4C[C@@H](C3)c3cccc(=O)n3C4)ccc12	-1.6	37.8*	1.0	-1.3	54.6*	-3.1
CN1CCN(c2ccccc2NC(=O)c2ccc([N+](=O)[O-])o2)CC1	6.2	nt	27.7	8.7	nt	nt
N#Cc1c(N)n(C2OC(CO)C(O)C2O)c2ncnc(N)c12 (configuration not stated)	nt	26.5*	nt	nt	30.1*	33.8*
COc1cccc2c(NCc3ccccc3)nc(-n3c(N)nc4ccccc43)nc12	nt	70.0*	nt	nt	49.3*	98.2*
CCOc1ccc2[nH]c(C)c(CN3CCOCC3)c(=O)c2c1	-13.9	31.6*	-3.9	-3.8	3.5	-3.0
COc1cccc(C=NNC(=O)CNC(=O)COc2cccc(C)c2)c1O	nt	nt	-5.8	-0.6	nt	nt
CCC(=NNC(=O)C1CC1)c1cccc(Cl)c1	nt	nt	1.7	7.8	nt	nt
Cn1c(=O)cc(OCCCC(=O)Nc2ccccn2)c2ccccc21	-0.7	-8.9	-7.0	6.3	nt	nt
COCCN(C(=O)c1cccc(N2C(=O)CCC2=O)c1)c1nc(-c2ccc([N+](=O)[O-])cc2)cs1	-1.7	-7.8	-8.7	-2.5	nt	nt
Cc1cccc(-n2c(-c3ccco3)n[nH]c2=S)c1	-6.4	30.7*	2.1	4.0	33.1*	-2.7
SMILES	BJeLR viability	PrPC surface inh	Sa ugtP lethal	Sa RN4220 lethal	PrPC TRFRET cf	LD9 tox
COc1ccc(N2CC(C(=O)NN=Cc3ccccc3)CC2=O)cc1 (configuration not stated)	nt	nt	8.5	2.2	nt	nt
CC(NC1CCCCC1)C(O)C12CC3CC(CC(C3)C1)C2 (configuration not stated)	0.9	35.5*	1.6	3.7	28.4*	2.4
O=C(NN=C/C(Cl)=C\c1ccccc1)c1cnccn1	nt	nt	-5.6	-1.3	nt	nt
N#Cc1ccc(NC(=O)Nc2ccc(Cl)cc2)cc1	12.3	26.6*	-14.0	33.7	32.4*	16.2*
O=C(NC1CCC1)c1ccc(C#Cc2cccc(F)c2)cn1	nt	12.6	nt	nt	nt	nt
COc1cc(NC(=O)C2CCCN(S(=O)(=O)c3ccc4c(c3)CCCN4C(C)=O)C2)cc(OC)c1 (configuration not stated)	-3.3	41.0*	-5.3	-2.7	28.2*	-0.6
COc1ccc2c(C)c(C(=O)O)oc2c1	-17.8	28.5*	-3.1	0.2	30.0*	-1.3
CCCC(=O)N1CCN(c2ccc(NC(=O)c3cc4ccccc4o3)cc2Cl)CC1	-7.4	22.4	-11.9	10.7	nt	nt
Cc1[nH]c2ccccc2c1CC(=O)Nc1ccc(Nc2cccnc2)c(-c2cc(C(F)(F)F)cc(C(F)(F)F)c2)c1	nt	-0.4	nt	nt	nt	nt
Cc1nnc(C)n1N=C/C=C/c1ccccc1	nt	nt	-4.3	-4.5	nt	nt
C#CCNC(=O)C1=CC(c2ccc3c(c2)OCO3)C(CCCO)C(OCC)O1 (configuration not stated)	nt	nt	3.2	2.8	nt	nt
O=C(NN=Cc1ccc(O)cc1)/C(=C/c1ccc([N+](=O)[O-])cc1)NC(=O)c1ccccc1	nt	nt	-12.1	4.2	nt	nt
CC/C=C/CC(=O)N[C@@H](c1ccccc1)[C@@H](O)C(=O)O[C@H]1C[C@@]2(O)[C@@H](OC(=O)c3ccccc3)C3[C@](C)(C(=O)[C@H](OC(C)=O)C(=C1C)C2(C)C)[C@@H](O)C[C@H]1OC[C@@]31OC(C)=O (some centres not stated)	29.9	25.7*	-1.9	1.3	23.2	-2.0
Cc1cccc(-n2c(-c3ccc(Br)o3)n[nH]c2=S)c1	-2.9	-2.6	-1.8	1.5	nt	nt
CNc1ncc(C(=O)c2ccc(Cl)cc2)s1	6.4	62.0*	1.9	9.9	77.8*	-8.6
COc1ccc(-c2csc(NC(=O)c3ccccc3F)n2)cc1	-0.3	3.5	14.9	-6.9	nt	nt
COc1nc(Cl)cn(-c2ccc(C)cc2)c1=O	-10.2	-12.9	-0.1	8.6	nt	nt
COC(=O)C1=C(c2ccccc2)CC2CCC1N2C(=O)NC1CC1 (configuration not stated)	nt	nt	2.0	3.8	nt	nt
CCCc1ccc(Oc2cc(C)nc(N3CCOCC3)n2)cc1	-0.5	-3.2	39.6	4.1	nt	nt
CNC(=S)/N=C/NOCc1ccc(Cl)cc1Cl	2.6	35.9*	nt	nt	45.0*	35.0*
c1ccc(CCNc2ccnc3cc4ccccc4cc23)cc1	22.0	80.4*	8.5	58.0	23.3	80.2*
COC(=O)CSc1nc(-c2ccccc2)nc2ccc(F)cc12	-4.3	48.7*	-4.1	7.2	107.4*	-3.5
CC(C)c1ccc(NC(=O)C2CCCN(S(=O)(=O)c3ccc4c(c3)C(C)(C)C(=O)N4C)C2)cc1 (configuration not stated)	10.5	78.8*	6.8	2.8	72.7*	-1.8
CSc1nncn1N=Cc1ccc([N+](=O)[O-])cc1	nt	nt	-8.2	-2.2	nt	nt
O=C(Nc1cccc(S(=O)(=O)Nc2ccc(Cl)cc2)c1)c1cc2c(s1)CCCC2	-2.4	26.5*	-7.8	34.0	32.1*	-3.1
CC(=O)N(Cc1cc(=O)[nH]c2ccccc12)c1cccc(C)c1	-5.1	24.5*	-17.7	-0.9	30.2*	-3.3
Cc1ccc(C(=O)COc2ccccc2-c2ccccc2)cc1	4.8	0.1	85.5*	-2.1	nt	nt
CCOC(=O)C(C)Sc1nc2c(c(-c3cccs3)c1C#N)CCC2 (configuration not stated)	-10.8	65.4*	48.5	11.8	76.2*	-4.2
